These results are taken from PubChem BioAssay AID488969 (Vanderbilt High Throughput Screening Facility, 2010).

The full ranking holds about 110,000 compounds; the median of “z-score” is about -0.1, and the highest 2% start at about 2. Only a selection was taken, and the highest values are over-represented in it overall. Activity calls are given as the source filed them.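 Rule for the calls: active = z-score in the third read window above 3 or below -3; inactive = the rest.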 Residues, ends and D or L forms follow the SMILES beside them. *: point of attachment. OBn = c1ccc(CO*)cc1

For this experiment, the target named is Metabotropic glutamate receptor 8 (Rattus norvegicus) (UniProt P70579). Put plainly: rat mGluR8 modulators via GIRK flux, primary screen, cell-based, thallium flux, HTS (AID 488969). The settings on record: HEK293 rat mGluR8, GIRK (G protein-gated inwardly rectifying potassium channel) thallium flux, FluoZin2; at 10 µM; stronger effect = higher value; submaximal glutamate (EC20) added with thallium.
Sequence of Metabotropic glutamate receptor 8 (Rattus norvegicus) (P70579 whole entry, looked up): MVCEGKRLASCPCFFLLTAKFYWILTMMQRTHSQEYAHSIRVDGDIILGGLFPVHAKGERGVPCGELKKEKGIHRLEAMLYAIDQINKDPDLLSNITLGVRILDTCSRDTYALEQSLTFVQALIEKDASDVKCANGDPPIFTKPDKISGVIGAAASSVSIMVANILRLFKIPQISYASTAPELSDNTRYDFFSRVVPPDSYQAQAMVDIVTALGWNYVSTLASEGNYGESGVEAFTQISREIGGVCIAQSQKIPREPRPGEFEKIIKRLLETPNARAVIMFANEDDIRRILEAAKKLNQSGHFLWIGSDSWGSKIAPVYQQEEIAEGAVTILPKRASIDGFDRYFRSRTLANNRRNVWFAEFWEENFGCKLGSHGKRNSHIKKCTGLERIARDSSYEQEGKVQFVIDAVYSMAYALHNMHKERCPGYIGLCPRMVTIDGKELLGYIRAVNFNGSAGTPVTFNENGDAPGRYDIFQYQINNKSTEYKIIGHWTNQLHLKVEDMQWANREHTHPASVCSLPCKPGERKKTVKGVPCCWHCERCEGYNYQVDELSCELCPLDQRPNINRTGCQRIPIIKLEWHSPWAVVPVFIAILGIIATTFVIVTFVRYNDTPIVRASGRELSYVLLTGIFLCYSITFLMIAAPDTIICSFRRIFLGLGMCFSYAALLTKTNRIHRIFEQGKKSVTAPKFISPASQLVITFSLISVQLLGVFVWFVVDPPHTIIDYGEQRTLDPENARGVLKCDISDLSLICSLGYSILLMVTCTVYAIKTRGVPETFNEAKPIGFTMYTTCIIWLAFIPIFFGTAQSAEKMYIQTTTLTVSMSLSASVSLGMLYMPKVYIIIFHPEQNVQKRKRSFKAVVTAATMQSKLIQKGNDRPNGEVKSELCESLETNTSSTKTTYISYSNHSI
Regarding `O=C(NCCc1ccc(Cl)cc1)C1CCC(=O)N1Cc1ccccc1Cl` (configuration not stated), the z-score is -0.0695.
On to `CCOC(=O)c1[nH]cnc1C(=O)Nc1ccncc1`, for which the z-score worked out at 0.161.
Next, `O=C(O)CCN1C(=O)/C(=C\c2ccc(-c3nc4ccccc4s3)o2)SC1=S`: 2.49; `COc1cccc(/C(O)=C2/C(=O)C(=O)N(CCN(C)C)C2c2ccccn2)c1` (configuration not stated): -0.249; `O=[N+]([O-])c1ccc(NC(=S)N2CCN(c3ccc(F)cc3)CC2)cc1`: -0.0841.
The result for `C=CCn1c(-c2csc(-c3ccc(Cl)cc3)n2)n[nH]c1=S` reads 2.89; that for `Cc1oc(-c2ccc(Cl)cc2)nc1CN1CCC(C(=O)N2CCN(Cc3ccccc3)CC2)CC1`, 0.0945.
The compound `Nc1ncn(C23CC4CC(CC(C4)C2)C3)n1` registered a z-score of -0.106.
As to `Cc1ccc(S(=O)(=O)N(C)C)cc1NC(=O)COC(=O)c1ccc2c(c1)OCO2`, the z-score is 1.63.
In turn, `CCN(CC)S(=O)(=O)c1csc(C(=O)NCc2ccccc2)c1` gave a z-score of 2.45.
For `Clc1ccc(/C=N/Nc2nnc(Cl)c3ccccc23)cc1`, the z-score was 0.242.
Next, `Cc1nnc(NC(=O)c2ccco2)s1`: 3.93 (active); `CC/C(=N\NC(=S)Nc1cc(C)ccc1C)c1ccc(OC(F)F)cc1`: 3.47 (active); `C=C(C)CNC(=S)N/N=C(\C)c1ccc(-n2ccnc2)cc1`: -0.342.
Next, `COc1ccccc1OCC(=O)NNC(=S)NC(=O)c1ccco1`: 0.0517.
Next, `Cc1cc(C(=O)COc2ncnc3sccc23)c(C)n1C1CC1`: -0.349; `O=C(COC(=O)C1CC2C=CC1C2)Nc1ccccc1` (configuration not stated): 0.0334.
`COc1ccc(-c2cc(C(F)(F)F)nc(SCC(=O)NCCN3CCOCC3)n2)cc1OC` returned a z-score of 0.846.
Next, `CCC(C)C(N)C(=O)NC(CCC(=O)OCc1ccccc1)C(N)=O` (configuration not stated) (H-Ile-Glu(OBn)-NH2; configuration not given here): 0.0296; `O=C(NCc1cccs1)c1cnn2cccnc12`: 0.267.
As to `Cn1c(SCC(=O)NC(C)(C)C)nc(O)cc1=O`, the z-score was -0.0162.
Next, `CC(C)Cn1cc(C(=O)NC2CCN(Cc3ccccc3)CC2)c2c3ccccc3n(C)c2c1=O`: -0.13; `Cc1ccc(NC(=S)N/N=C/c2ccc(Cl)c([N+](=O)[O-])c2)cc1`: -0.0758; `CCn1nnc(NC(=O)COc2ccc(C3CCCCC3)cc2)n1`: 2.13.
`CCCCN1C2=NCCCN2c2ccccc21` displayed a z-score of -0.957.
Next, `Cc1cc2c(cc1C)C(c1ccccc1Br)CC(=O)N2` (configuration not stated): 0.617.
The result for `Cc1cccc2sc(N(CCN(C)C)C(=O)/C=C/c3cccs3)nc12` reads -0.145; that for `C/C(=N\NC(=O)CNc1cccc(C)c1)c1ccc(Br)s1`, 0.0989; that for `CCOC(=O)N1CCN(C(=O)C2CCN(S(=O)(=O)c3ccccc3)CC2)CC1`, -0.151.
The result for `CCn1c(-c2nn(C)c(C)c2Cl)n[nH]c1=S` reads -0.461.
As for `Cn1cnnc1SCC(=O)Nc1sc2c(c1C#N)CCCCC2`, the z-score is 0.0796.
As to `CC(C)(C)Nc1nc(Cl)nc(NC(C)(C)C)n1`, the z-score is -0.0263.
The compound `CCCCC1CC1C(=O)Nc1ncc2c(n1)CC(C)(C)CC2=O` (configuration not stated) came in with a z-score of -0.185.
Next, `CCOc1ccc(-c2cc(C)n3nc(C(N)=O)cc3n2)cc1`: 5.02 (active); `O=C(COc1cccc2ccccc12)NNC(=O)CSCCO`: -0.199; `Cc1ccc(C(=O)NCC2CCCO2)cc1[N+](=O)[O-]` (configuration not stated): 0.0557.
In turn, `C=C(C)CNC(=S)Nc1sc2c(c1C(=O)OCC)CC(C)(C)OC2` displayed a z-score of 0.296.
Next, `COc1cc(C(=O)OCCN2CCCCC2)ccc1O`: 0.0129.
Turning to `CC1CCN(C(=S)Nc2ccc(SC(F)F)cc2)CC1`, the z-score was 0.000321.
Turning to `CC(C)(C)NC(=O)c1ccc2nccnc2c1`, the z-score amounted to 0.232.
Take `Cc1ccccc1Cn1c(=N)n(CC(=O)c2ccc([N+](=O)[O-])cc2)c2ccccc21`: the z-score is 0.33.
The compound `O=S(=O)(NCCc1csc(-c2cccnc2)n1)c1ccc(Cl)s1` came in with a z-score of 2.22.
The result for `CCN1/C(=C2\C(=O)N(C)C(=S)N2C)C=Cc2ccccc21` reads -0.543; that for `COc1ccc(NC(=O)c2cccnc2Sc2ccccc2)c(OC)c1`, -0.415.
On to `Cc1ccc(N/C(SCc2ccccc2C)=C(/C#N)C(=O)NCc2ccco2)cc1C`, for which the z-score was -0.331.
The result for `O=C(CCNc1ccccc1)c1cccc([N+](=O)[O-])c1` reads -0.134.
The result for `O=C1CCC(/C=C/c2ccccc2)=NN1Cc1ccc(Cl)c(Cl)c1` reads 13.4 (active).
The result for `c1ccc(-c2csc3ncn4nnnc4c23)cc1` reads -0.177; that for `CCNC(=O)c1ccccc1NC(=O)c1cccc(S(=O)(=O)N2CCC(C)CC2)c1`, -1.17; that for `C=CCNC(=O)NC(=S)c1ccccc1`, 3.72 (active).
Compound `Cn1c(=NCC(O)COc2ccccc2)sc2ccccc21` (configuration not stated) showed a z-score of 2.27.
As for `Cc1ccc(C(=O)Nc2cccnc2)cc1S(=O)(=O)N1CCOCC1`, the z-score was 0.265.
`CCOC(=O)Nc1nc(C)c(C(=O)N(C)C)s1` displayed a z-score of -0.0609.
In turn, `CCN(C(=O)CSc1nc2cc(C(F)(F)F)ccc2n1Cc1ccccc1)C1CCS(=O)(=O)C1` (configuration not stated) yielded a z-score of -0.724.
Next, `Nc1cc(-c2ccc(Cl)cc2)nn1S(=O)(=O)c1ccc(Cl)cc1`: -0.0623; `Cc1cccc(C(=O)Nc2nnc(-c3ccco3)o2)c1`: 0.11.
The result for `Cc1ccc(Nc2nc3ccccc3s2)cc1` reads 0.0689; that for `Cc1ccc(-c2noc(CCC(=O)N(C)c3ccccc3C)n2)cc1`, 0.361; that for `OCCCCCN=c1cc(-c2ccccc2)oc2ccc(Cl)cc12`, -0.493.
Next, `NC(=O)/C=C\c1cn(-c2ccccc2)nc1-c1ccc2c(c1)OCCO2`: 2.14; `CCC(=O)Nc1nc2ccccc2n1CCN(CC)CC`: -0.0953; `CCOC(=O)c1c(-c2ccc(C)o2)csc1NC(=S)NC(=O)N(C)C`: 13.6 (active).
With `c1ccc2sc(Nc3nc4cc5c(cc4s3)OCO5)nc2c1`, the z-score was determined as 0.501.
In the case of `Cc1ccc(NC(=O)CCNC(=O)c2ccccc2Cl)cc1S(=O)(=O)N(C)C`, the z-score was -0.00648.
`Cc1sc2nc(C3CC3)nc(SCC(=O)NCc3ccco3)c2c1C` gave a z-score of 0.399.
Compound `S=C(Nc1ccc(Cl)cc1)N1CCCC1` displayed a z-score of 0.113.
Next, `CCn1cc(CNC(=O)CCc2ccc(OC)cc2)cn1`: 0.0492; `CCn1c(CCCOc2ccc(Cl)cc2Cl)nnc1SCC(=O)Nc1cccc(F)c1`: -0.135.
Next, `S=C(NN=C1C2CC3CC(C2)CC1C3)Nc1ccccc1`: 11.7 (active); `CN(C)CC/C=C1/c2ccccc2Sc2c(O)cc(Cl)cc21`: 1.62; `CCOC(=O)C1CCCN(C(=S)Nc2cccc(Cl)c2C)C1` (configuration not stated): -0.429.
Next, `COC(=O)c1ccc(N2CCN(S(=O)(=O)c3ccccc3)CC2)c([N+](=O)[O-])c1`: -0.111.
For the compound `S=C(NCCN1CCOCC1)Nc1ccc(Cl)cc1`, the z-score was -0.102.
Next, `COc1cccc(C(CC(=O)Nc2cccc3ccccc23)NC(=O)c2ccccc2)c1` (configuration not stated): 2.17.
The compound `Cc1cc2cc(CN(CCN3CCOCC3)C(=O)Nc3ccccc3F)c(=O)[nH]c2cc1C` displayed a z-score of -0.536.
Next, `CC(=O)Oc1c(C(=O)c2nnc(C)o2)c(=O)n(C)c2ccccc12`: -0.074.
The result for `Cc1ccccc1-c1nc(CN2CCCC(C(=O)NCCCN3CCOCC3)C2)c(C)o1` (configuration not stated) reads -0.359; that for `O=C(CN1C(=O)CCS(=O)(=O)c2ccccc21)NCc1ccccc1`, 0.305; that for `Cc1ccc(NC(=O)C(c2ccccc2)C2CCCC2)cc1` (configuration not stated), 3.36 (active).
Next, `COc1ccccc1OCC(O)Cn1c(=N)n(CCN2CCCCC2)c2ccccc21` (configuration not stated): -0.0021; `CCCN1C(=O)c2cccc3c(N4CCCCC4)ccc(c23)C1=O`: -0.337.
`O=C(O)c1cccc(-c2ccc(/C=N/NC(=O)c3cccnc3)o2)c1` showed a z-score of -0.216.
Next, `Cc1ccc(/C=N/Nc2nc(Cl)c(Cl)cc2Cl)s1`: 3.84 (active); `Cc1nn(-c2ccccc2)c(C)c1/C=N/NC(=O)c1cc(-c2cccc3ccccc23)n[nH]1`: -0.481; `CC(C)Oc1ccc(C2CC(=O)N(c3ccccc3)C2=O)cc1` (configuration not stated): 2.33.
The result for `COc1ccc(/C=N/NC(=O)c2nc(-c3ccccc3)cc(-c3ccccc3)n2)cc1` reads 8.06 (active); that for `COc1ccc(-c2cc(C(=O)OCC(=O)N3CCCC3)c3ccccc3n2)cc1`, -0.231; that for `Cc1cc(C)nc(NS(=O)(=O)c2ccc(NC(=O)CN3C(=O)c4ccccc4C3=O)cc2)n1`, 0.113.
`O=C(Nc1ccccc1)C(Cc1cccs1)c1nn[nH]n1` (configuration not stated) showed a z-score of 0.0119.
Next, `CC(C)=NNc1nc(-c2ccccc2)cs1`: -0.203; `CCc1nnc(NC(=O)c2ccc(S(=O)(=O)N3CCCc4ccccc43)cc2)o1`: 0.372.
Next, `CCCCCCOC(=O)C(C#N)c1nc2ccccc2nc1N1CCCCC1` (configuration not stated): -0.00593; `COc1ccccc1/C=C/C(=O)NC(=S)N(C)C1CCCCC1`: 4.46 (active); `O=C(CCc1ccccc1)NNC(=O)c1ccc(NC(=O)c2ccccc2)cc1`: 0.0748.
`COC1(c2ccccc2)NC(=S)NN=C1c1ccccc1` (configuration not stated) displayed a z-score of 0.721.
As to `c1ccc(-c2noc(CSc3nnnn3-c3ccccc3)n2)cc1`, the z-score amounted to 2.18.
The result for `CCc1nn(-c2cc(Cl)ccc2OC)c2c1C(=O)CCC2` reads -0.275; that for `COc1cc2c(cc1OC)C(C1C(=O)CCCC1=O)N(C(=O)CCl)CC2` (configuration not stated), -0.173.
Consider `Cc1c(N=C2SCC(=O)N2/N=C/c2ccccc2Cl)c(=O)n(-c2ccccc2)n1C`, for which the z-score was 0.339.
Next, `COc1ccc(C(C[N+](=O)[O-])c2c(C)[nH]c3ccccc23)cc1OC` (configuration not stated): -2.31; `CCN(CCO)c1ncnc2c1sc1nc(CC(C)C)c3c(c12)CC(C)(C)OC3`: -0.758.
In turn, `CCCOC(=O)C1[C@H]2C(=O)N(C(C)c3ccc(OC)cc3)C[C@]23C=C[C@H]1O3` (some centres not stated) showed a z-score of 0.656.
On to `Cn1c(O)c(C=NCC2CCNCC2)c(=O)n(C)c1=O`, for which the z-score came to 0.695.
In turn, `Cc1cccnc1NC(=S)NC(=O)c1cncc(Br)c1` gave a z-score of -0.14.
For the compound `CCCCn1c(Cc2ccccc2)nnc1SCC(=O)N1CCOCC1`, the z-score is -0.257.
Next, `COC(=O)c1cc2oc(C)cc2n1CC(=O)Nc1cc(C)cc(C)c1`: -0.162; `CCCc1nc2sc3c(=O)n(N)cnc3c2c2c1CCCC2`: -0.191; `CSc1ccccc1C(=O)Nc1cccc(C(C)=O)c1`: 3.03 (active).
Compound `Cc1c(Cl)cccc1NC(=S)NCc1cccn1C` registered a z-score of 0.262.
As for `Cc1cccc(CSc2ncc(CO)n2C)c1`, the z-score is 0.12.
The result for `c1ccc2cc(CN3CCOCC3)ccc2c1` reads 0.71.
`COc1cccc(C(=O)Nc2nnc(-c3cccs3)o2)c1` yielded a z-score of 0.124.
